Data: the supplement of paper PMC6555819

Key:
Assay in all cases: PBM binding z-score (relative to random genomic background probes); higher = stronger binding; sequences stand for … in GC…GCGATTGACAGCGTAGAATGAAGG
[1] = test system: FXR:RXRa (NR concentration 270 nM, RXRa partner concentration 90 nM)
Outline: (§1)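 Binding z-scores were set against random background probes. The data came from custom Agilent 4×180K protein-binding microarrays carrying double-stranded probes with 34-nt variable regions, incubated 1 h with ligand-free nuclear receptor dimers. Partner-specific antibodies detected binding, and scanned fluorescence was regression-normalized.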

[2] = test system: LXRa:RXRa (NR concentration 270 nM, RXRa partner concentration 90 nM)
Outline: as §1

[3] = test system: LXRa homodimer (NR concentration 270 nM)
Outline: as §1

[4] = test system: LXRb:RXRa (NR concentration 270 nM, RXRa partner concentration 90 nM)
Outline: as §1

[5] = test system: LXRb homodimer (NR concentration 270 nM)
Outline: as §1

[6] = test system: PPARa:RXRa (NR concentration 270 nM, RXRa partner concentration 90 nM)
Outline: as §1

[7] = test system: PPARg:RXRa (NR concentration 180 nM, RXRa partner concentration 90 nM)
Outline: as §1

[8] = test system: PPARg:RXRa 270nM:90nM, anti-RXR (NR concentration 270 nM, RXRa partner concentration 90 nM)
Outline: as §1

[9] = test system: PPARg:RXRa 30nM:10nM, anti-RXR (NR concentration 30 nM, RXRa partner concentration 10 nM)
Outline: as §1

[10] = test system: PPARg:RXRa 90nM:30nM, anti-RXR (NR concentration 90 nM, RXRa partner concentration 30 nM)
Outline: as §1

[11] = test system: PPARg:RXRa DBDmut IVT, anti-RXR (DBD mutation: RXRa K156A/R161A, NR concentration 270 nM, RXRa partner concentration 90 nM)
Outline: as §1

[12] = test system: PPARg:RXRa IVT, anti-PPARg (NR concentration 270 nM, RXRa partner concentration 90 nM)
Outline: as §1

[13] = test system: PPARg DBDmut:RXRa IVT, anti-PPARg (DBD mutation: PPARg1 K132A/R137A, NR concentration 270 nM, RXRa partner concentration 90 nM)
Outline: as §1

[14] = test system: PPARg DBDmut IVT, anti-PPARg (DBD mutation: PPARg1 K132A/R137A, NR concentration 270 nM)
Outline: as §1

[15] = test system: PPARg homodimer (NR concentration 180 nM)
Outline: as §1

[16] = test system: PXR:RXRa (NR concentration 270 nM, RXRa partner concentration 90 nM)
Outline: as §1

[17] = test system: PXR homodimer (NR concentration 270 nM)
Outline: as §1

[18] = test system: RARa:RXR (NR concentration 270 nM, RXRa partner concentration 90 nM)
Outline: as §1

[19] = test system: RARa homodimer (NR concentration 270 nM)
Outline: as §1

[20] = test system: RARb:RXRa (NR concentration 270 nM, RXRa partner concentration 90 nM)
Outline: as §1

| Sequence | PBM binding z-score [1] | PBM binding z-score [2] | PBM binding z-score [3] | PBM binding z-score [4] | PBM binding z-score [5] | PBM binding z-score [6] | PBM binding z-score [7] | PBM binding z-score [8] | PBM binding z-score [9] | PBM binding z-score [10] | PBM binding z-score [11] | PBM binding z-score [12] | PBM binding z-score [13] | PBM binding z-score [14] | PBM binding z-score [15] | PBM binding z-score [16] | PBM binding z-score [17] | PBM binding z-score [18] | PBM binding z-score [19] | PBM binding z-score [20] |
| --- | --- | --- | --- | --- | --- | --- | --- | --- | --- | --- | --- | --- | --- | --- | --- | --- | --- | --- | --- | --- |
| TTATATAGGTAAACAGGTGAAAGTCCGTAAGTTA | 0.62 | 0.679 | 0.481 | 0.738 | 0.246 | 3.31 | 5.61 | 4.75 | 2.93 | 4.41 | 6.54 | 6.8 | 2.26 | 1.83 | 1.4 | 0.532 | 0.398 | 0.957 | 1.15 | 0.687 |
| GGAACGAGGGCAAGTTAATAGCAGAGTTTGATGG | 0.629 | 0.178 | -0.0244 | 0.334 | -0.49 | 1.53 | 1.14 | 0.86 | 0.37 | 0.378 | 3.46 | 2.52 | 0.284 | -0.167 | 0.47 | 0.548 | 0.977 | 0.427 | -0.189 | 2.26 |
| GCGACTTGGGCATCAGCAGGTTACCATAACTTAA | -0.439 | -0.445 | -0.567 | -0.214 | -0.905 | -0.0723 | 0.0729 | -0.529 | -0.585 | -0.893 | -0.319 | -0.238 | -1.02 | -0.802 | -0.13 | -0.0644 | -0.495 | 0.232 | -0.904 | 0.00104 |
| CGTCAAAGTTCAACTAAGGTAACGCAAAGCACGC | 7.01 | 6.31 | 4.34 | 4.15 | 1.94 | 5.28 | 5.24 | 5.67 | 2.5 | 4.74 | 0.641 | 2.32 | 0.717 | 0.408 | 3.08 | 5.42 | 3.81 | 4.22 | 1.83 | 5.15 |
| GCGACTGGGGCATCAGCAGTTTACCATAACTTAA | -0.0811 | -0.328 | -0.256 | 0.505 | -0.674 | 0.605 | 0.756 | 1.18 | -0.193 | 0.414 | 3.71 | 2.93 | -0.206 | 0.0271 | 0.458 | 0.227 | 0.14 | 0.0655 | 0.0729 | 0.388 |
| CCTACTGGGCCATTCAGAGGTCATTGACCATATG | 3.07 | 4.59 | 6.66 | 3.95 | 0.537 | 3.86 | 2.55 | 3.37 | 1.07 | 2.25 | 4.24 | 4.24 | 0.0159 | 0.229 | 2.02 | 4.93 | 2.23 | 4.52 | 0.388 | 3.17 |
| GCTATTAGTTGAAAGGGCAACCCAATGATTCTCG | 0.453 | 0.68 | 0.645 | 0.925 | -0.181 | 2.4 | 2.65 | 4.29 | 1.81 | 3.88 | 0.127 | 0.818 | -0.129 | 0.251 | 1.44 | 0.791 | 0.511 | 1.27 | 0.81 | 2.08 |
| CGTCCAAGCTCAAAGGTCAGTGAAGAGATGACGG | 3 | 2.95 | 0.546 | 2.8 | 0.14 | 3.99 | 3.03 | 4.16 | 2.1 | 3.97 | 0.0789 | 1.7 | -0.175 | -0.869 | 3.43 | 3.24 | 0.202 | 4.05 | 1.36 | 4.48 |
| CCTAGTAGGCCAGGGTCACTCAAGCATTTCGCTT | 1.96 | 1.56 | -0.322 | 2.01 | -0.98 | 3.69 | 3.5 | 4.07 | 1.36 | 3.22 | 4.28 | 4.48 | -0.152 | -1.37 | 0.886 | 2.55 | -0.126 | 2.8 | -0.346 | 2.65 |
